Hits are enriched below; roughly 1.2% of the tested compounds scored in any of these assays.
S-ASM inh: human S-ASM enzyme inhibition; P17405; placental ASM, HMU-PC fluorogenic substrate, 60 min; Potency, µM (series often up to 57.5 µM), usual class: inhibitors; 340,000 compounds, 0.006% hits; AID 504937
Target sequence (P17405 47-631 limits assumed): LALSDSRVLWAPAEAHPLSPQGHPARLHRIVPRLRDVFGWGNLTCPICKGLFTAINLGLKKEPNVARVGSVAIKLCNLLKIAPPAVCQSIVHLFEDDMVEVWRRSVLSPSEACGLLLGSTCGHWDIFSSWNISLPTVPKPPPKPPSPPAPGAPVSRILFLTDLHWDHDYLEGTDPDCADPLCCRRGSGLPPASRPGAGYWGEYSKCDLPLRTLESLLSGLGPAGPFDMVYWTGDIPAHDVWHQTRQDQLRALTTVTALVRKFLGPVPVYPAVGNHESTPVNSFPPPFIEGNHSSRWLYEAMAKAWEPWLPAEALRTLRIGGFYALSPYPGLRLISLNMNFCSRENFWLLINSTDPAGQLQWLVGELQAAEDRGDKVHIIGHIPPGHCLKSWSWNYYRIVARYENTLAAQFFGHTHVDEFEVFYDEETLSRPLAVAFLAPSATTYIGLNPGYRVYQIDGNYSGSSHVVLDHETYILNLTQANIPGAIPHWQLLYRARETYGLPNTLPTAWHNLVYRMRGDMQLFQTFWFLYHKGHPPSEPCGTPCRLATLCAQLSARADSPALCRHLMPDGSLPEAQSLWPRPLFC
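Fluorescence read-out (Ex 386 nm, Em 447 nm) after stopping the reaction at pH 10. Enzyme: ASM from human placenta; substrate HMU-PC0, 9 uM final; 60 min, 37 °C. Compound preincubation 10 min, ambient temperature.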
BRCA1 expr up: activators of BRCA1 expression; MCF7-BRCA1-FFLuc reporter, luminescence, 48 h; response scale: scaled: vehicle 0%, 10 µM genistein 100%; Potency, µM (highest dose often 46.1 µM), usual class: activators; 380,000 compounds, 1.1% hits; also: nearly all actives have a fitted effect of over 80% in size
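First, MCF7-BRCA1-FFLuc cells (2000/well) attach for 2 h; next, compounds are pin-added and incubated 48 h at 37 °C; finally, luciferase reagent is added and luminescence read after 15 min.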
Apoferritin bind: candidate novel general anesthetic via apoferritin binding | 350,000 compounds, 0.074% hits | AID 485281 | apoferritin/1-aminoanthracene competitive binding, fluorescence | P02791 | Potency, µM (titrated, usually from 77.5 µM), usual class: inhibitors; also: nearly all actives have a fitted effect of over 20% in size
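Apoferritin-based anesthetic binding model; compound displacement of fluorescent 1-AMA measured as endpoint fluorescence after 10 minutes at room temperature, scaled to free-ligand and complex controls.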
TSHR antagonist: blocks TSH signaling through the human TSH receptor. TSHR-expressing cells, TSH-stimulated cAMP HTRF, 2 h; active compounds read low. activity change, negative = inhibition, % at 11.5 µM. 330,000 compounds, 0.2% hits. AID 504810;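 active = activity change below a set negative limit, meaning inhibition stronger than a set level, cut at about -70% in these data; inconclusive = activity change between two set negative limits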
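Inhibition of cAMP made by TSHR-expressing cells under TSH stimulation (4nM final, EC80; 2 h, 37 deg C) is quantified with a one-step lysis HTRF kit, anti-cAMP cryptate versus cAMP-d2.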
TSG101-PTAP inh: blocks PTAP/TSG101 interaction to inhibit HIV-1 budding; Q99816; Fluorescence polarization, FITC-PTAP peptide / Tsg101 binding; Potency, µM (doses to about 115 µM), most hits filed as inhibitors; 340,000 tested, under 10 active; active = well fitted inhibition curve with a large enough effect in the main read-out, with a control signal flat, not every such curve was filed as active; inconclusive = small, poorly fitted or top-dose-only effect, or effect the other way, or a change in a side signal; inactive = no such curve, though single readings can be large or run the other way
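Fluorescence polarization binding of Tsg101 binding domain (10 uM final) to FITC-labeled PTAP peptide (50 nM final) in HEPES pH 7.5 buffer with NaCl, Tween 20, EDTA, TCEP. Compounds added before peptide; binding 20 min at RT.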
A number is an active result; . = inactive; ? = inconclusive; / = no result shown; [ ] = remark or other dose. Unless noted, calls follow the shape of the dose curve; as a rule, active = well fitted curve in the direction sought with a large enough effect; inconclusive = small, poorly fitted or top-dose-only effect, or another doubt; inactive = no such curve, though single readings can be large; an effect the other way counts as inactive or inconclusive.

SMILES	S-ASM inh	BRCA1 expr up	Apoferritin bind	TSHR antagonist	TSG101-PTAP inh
COc1ccc(OCCn2c(=O)sc3ccccc32)cc1	.	10µM	.	.	.
Cc1nc2cc(Nc3nnc(-c4ccccc4)c4ccccc34)ccc2n1C	.	4.47µM	.	.	.
CCOc1ccc(N(CC(=O)NCc2ccccc2C)S(C)(=O)=O)cc1	.	11.2µM	.	.	.
CCOC(=O)C1CCCN(C(=O)CCc2nnc(-c3ccc(C(C)=O)s3)o2)C1 (stereo not given)	.	12.6µM	.	.	.
Cc1ccc(NC(=O)COC(=O)C2=COCCO2)cc1	.	.	.	.	.
COc1ccccc1N1CCN(C(=O)CNC(=O)c2cn(-c3ccccc3OC)c(=O)c3ccccc23)CC1	.	.	.	.	.
Cc1ccc(S(=O)(=O)N(C)c2cccc3cccnc23)cc1	/	/	.	/	/
COc1ccc(NC(=O)c2ccc3nccnc3c2)cc1	.	2.8µM	.	.	.
c1ccc2sc(N3CCCCC3)nc2c1	.	4.5µM	/	/	.
Nc1cc(OCc2ccccc2)ccc1OCc1ccccc1	.	11.2µM	/	/	.
COc1ccc(C(=O)NC(=S)NC(C)(C)C)cc1Br	.	11µM	?	.	.
COc1ccccc1NC(=O)NC1(C(=O)N2CCCCC2)CCCCC1	.	.	.	-74.6	.
CN(C)c1ccc(NC(=O)c2ccc3nc[nH]c3c2)cc1	.	12.6µM	.	.	.
CCOc1ccc(N(CC(=O)NCCSCc2ccccc2Cl)S(C)(=O)=O)cc1	.	.	.	.	.
COc1cc(OC)c2c(c1C(CCN1CCCC1)c1ccc(N(C)C)cc1)OC(=O)CC2c1ccc(N(C)C)cc1 (stereo not given)	/	/	.	/	/
Cc1nn(-c2ccc(Cl)cc2)c(=O)c2ccccc12	.	.	.	.	.
CN(C)c1c(Br)cc(C=O)cc1Br	/	.	/	/	/
Cc1[nH]c2ccc(C(=O)OCCN(C)C)cc2c1C	.	.	.	.	.
CC1CCCCC1NC(=O)c1ccc2c(c1)OCCO2 (stereo not given)	.	.	/	.	.
O=C1c2c(O)cc(O)cc2O[C@H](c2ccc(O)c(O)c2)C1O (stereo not given in full)	/	/	.	/	/
CC(=O)Nc1cccc(OCC(=O)Nc2sccc2C(N)=O)c1	.	3.98µM	.	.	.
Oc1ccc(CNc2cccc(C(F)(F)F)c2)c2cccnc12	/	/	/	.	/
O=C(CSc1nc2ccccc2s1)Nc1ccc(N2CCOCC2)c(Cl)c1	.	.	.	.	.
NC(=O)C1CCN(c2nc(-c3ccc(Br)cc3)cs2)CC1	.	1.78µM	.	.	.
C[C@H]1COC(=O)[C@H]2CCCN2C(=O)[C@@H](C)COC(=O)[C@H]2CCCN2C1=O	/	/	.[15.3 µM]	/	/
SMILES	S-ASM inh	BRCA1 expr up	Apoferritin bind	TSHR antagonist	TSG101-PTAP inh
Cc1ccc(S(=O)(=O)NCCCNS(C)(=O)=O)cc1	.	.	.	.	.
O=C(C[n+]1cccc2cccc(O)c21)c1ccc2ccccc2c1	/	.	/	/	/
O=C(CC1CCCCC1)NCc1ccc(Cl)cc1	.	11.2µM	.	.	.
CC(C)c1ccc(NC(=O)C2CC3CCC2C3)cc1 (stereo not given)	.	6.3µM	?	.	.
COc1ccc(Cc2nc3ccc(C(=O)N4CCCC4)cc3o2)cc1	.	6.31µM	.	.	.
Cc1ccc(-c2noc(CSc3ccccc3)n2)cc1	.	?	.	.	.
O=C(c1ccc2oc(CCCc3ccccc3)nc2c1)N1CCCC1	/	7.08µM	.	.	.
O=C(c1ccc(Cl)cc1)N1CCn2c1nc1ccccc12	.	.	.	.	.
CCOC(=O)c1cnc(SCC(C)C)nc1N	.	7.94µM	.	.	.
C=C1C=C(C)n2ncc(C(=O)Nc3ccccc3C(=O)OC)c2N1	/	.	/	/	/
COc1ccc(NC(=O)c2coc(C)c2)cc1	.	5.6µM	.	.	.
COc1ccc(C2=NOC(CN3C(=O)c4ccccc4S3(=O)=O)C2)cc1 (stereo not given)	.	2.8µM	?	.	.
O=S(=O)(c1ccc(F)cc1F)N1CCN(c2nc(-c3cccs3)nc3ccccc23)CC1	/	.	/	/	/
O=C(NCCc1ccccc1)c1cc(-c2ccc(Cl)cc2)on1	/	/	.	/	/
CN(C)c1ccc(/C=C/c2ccnc3ccc([N+](=O)[O-])cc23)cc1	/	.	/	/	/
CSCC(=O)N1CCc2ccc(NC(=O)c3ccccc3Cl)cc2C1	.	10µM	.	.	.
Cc1[nH]n(-c2cccc(Cl)c2)c(=O)c1C=NCc1ccco1	.	11.2µM	.	.	.
COc1cc(OC)cc(C(=O)Nc2nc3ccc(S(C)(=O)=O)cc3s2)c1	.	5.6µM	.	.	.
C=CCn1c2ccccc2c(=O)c2cc(C#CC[C@@H](C)O)ccc21	.	3.55µM	/	.	.
C=CCn1c2ccccc2c(=O)c2cc(C#CC3(O)CCCCC3)ccc21	.	?	.	.	.
CCOc1ccc(Nc2nc(N)c(C(=O)c3ccccc3Cl)s2)cc1	/	/	.	/	/
CCOC(=O)Cc1ccc2sc(-c3ccccc3)nc2c1	.	4.47µM	.	.	.
COc1ccc(C(=O)N2CCc3ccccc32)cc1	.	11µM	.	.	.
COc1ccc(NC(=O)Nc2ncccc2C)cc1	.	?	.	.	.
C=CCNC(=O)c1ccc(-c2nc(-c3ccc(Cl)cc3Cl)cs2)cc1	.	11.2µM	.	.	.
SMILES	S-ASM inh	BRCA1 expr up	Apoferritin bind	TSHR antagonist	TSG101-PTAP inh
COC(=O)C1C(O)CC[C@H]2CN3CCc4c([nH]c5ccccc45)C3C[C@H]12 (stereo not given in full)	/	/	.	/	/
CC(C)(C)C(=O)OCCNc1nc(-c2cccs2)nc2ccccc12	/	.	/	/	/
Fc1cc(Br)ccc1COc1ccc(-c2nnco2)cc1	.	6.3µM	.	.	.
CC1=C/C(=N\OS(=O)(=O)c2ccccc2)C(C)=CC1=O	.	.	?	-84	.
C/C(=N\NC(=O)c1sccc1C)c1ccncc1	.	?	.	.	.
N/C(CS(=O)(=O)c1ccccn1)=N\OC(=O)c1ccc(Cl)cc1	.	?	.	.	.
CCC(=O)CCC(=O)c1ccc2ccccc2c1	.	7.1µM	?	.	.
N/C(=N\OC(=O)Cc1ccc(Cl)cc1)c1ccccn1	.	10µM	?	.	.
C(=N\N1CCN(c2ccccn2)CC1)/c1ccccn1	.	11.2µM	.	.	.
N#C/C(=N\Nc1ccc([N+](=O)[O-])cc1)C(=N)N1CCOCC1	.	?	.	.	.
Cc1cc(/C=N/NC(=O)c2ccoc2C)cc(C)c1O	/	7.9µM	/	/	/
